From PubChem BioAssay come the findings set out here.

Usually inhibition stands for the relative decrease from the control value, in per cent.

Unmarked numbers belong to inactive results. For part of these data: Measured potencies and affinities stand elsewhere. The source made the active and inactive calls. Unless noted, how the calls were made is not given here.

Assay [1] can be described thus: antimalarial activity against Dd2 strain (AID 2302;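 active means growth inhibition above 50% at the single 2 µM test dose, taken to imply half-maximal potency below 2 µM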;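 further: 0% = DMSO untreated growth and 100% = chloroquine plus artemisinin killed control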). The note with it: P. falciparum Dd2 in RBCs, LDH growth readout, 72 h; at 2 µM; hits give high values.
Assay [2] can be described thus: HepG2 cytotoxicity, primary screen, cytotoxicity control for P. falciparum antimalarial project, cell-based, ATP luminescence (AID 2303;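 active means inhibition above 50%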;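 further: 0% = DMSO wells and 100% = digitonin-killed cells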). The note with it: HepG2 viability, 24-48 h, at 10 µM, hits give high values.
For assay [3], the target named is L-lactate dehydrogenase (Plasmodium falciparum (isolate CDC / Honduras)) (UniProt Q27743). Put plainly: PfLDH activity inhibition – cell lysate, 3D7 strain, counter-screen for P. falciparum growth inhibition project (AID 2304).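 Further: 0% = vehicle and 100% = reference inhibitor.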 The note with it: P. falciparum 3D7 crude extract, LDH APAD/NBT absorbance; at 2 µM; hits give high values. In general terms: Counterscreens check selectivity or assay interference.

A short description of assay [4]: inhibition of 3D7 malaria parasite growth – strain 3D7 (AID 2306).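 Further: 0% = DMSO wells and 100% = chloroquine plus artemisinin control wells.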 The note with it: P. falciparum 3D7 erythrocytic growth, LDH absorbance, 72 h; at 2 µM; hits give high values.
The target in assay [5] is Calcium-dependent protein kinase 1 (Plasmodium falciparum (isolate 3D7)) (UniProt P62344). Briefly: PfCDPK1 kinase inhibitors, biochemical, TCAMS library (AID 1159585; cut-off not given, nearly all actives have IC50 up to about 0.98 µM;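 further: inhibitors leave more ATP so luminescence rises with inhibition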). The note with it: recombinant PfCDPK1, Kinase-Glo ATP depletion luminescence.
For assay [6], the target named is Plasmodium falciparum protein kinase 6 (PK6, PF3D7_1337100) (UniProt Q8IDW1). Briefly: PfPK6 kinase inhibitors, biochemical, TCAMS library (AID 1159586). The note with it: recombinant PfPK6, Kinase-Glo ATP depletion luminescence. In general terms: In Kinase-Glo more light means more ATP remaining.
Assay [7] has as its target Protein kinase 7 (PK7), Plasmodium falciparum 3D7 (PF3D7_0213400) (UniProt Q7YTF7). Put plainly: inhibition of Plasmodium PK7 catalytic activity – biochemical, TCAMS antimalarial set, Kinase-Glo luminescence (AID 1159587). The note with it: recombinant PfPK7, Kinase-Glo ATP depletion luminescence.
Assay [8] has as its target Calcium-dependent protein kinase 4 (Plasmodium falciparum (isolate 3D7)) (UniProt Q8IBS5). Put plainly: PfCDPK4 kinase inhibitors, biochemical, TCAMS library (AID 1159588; cut-off not given, nearly all actives have IC50 up to about 0.91 µM). The note with it: recombinant PfCDPK4, Kinase-Glo ATP depletion luminescence.

Chain of Calcium-dependent protein kinase 4 (Plasmodium falciparum (isolate 3D7)) (Q8IBS5 whole entry, looked up): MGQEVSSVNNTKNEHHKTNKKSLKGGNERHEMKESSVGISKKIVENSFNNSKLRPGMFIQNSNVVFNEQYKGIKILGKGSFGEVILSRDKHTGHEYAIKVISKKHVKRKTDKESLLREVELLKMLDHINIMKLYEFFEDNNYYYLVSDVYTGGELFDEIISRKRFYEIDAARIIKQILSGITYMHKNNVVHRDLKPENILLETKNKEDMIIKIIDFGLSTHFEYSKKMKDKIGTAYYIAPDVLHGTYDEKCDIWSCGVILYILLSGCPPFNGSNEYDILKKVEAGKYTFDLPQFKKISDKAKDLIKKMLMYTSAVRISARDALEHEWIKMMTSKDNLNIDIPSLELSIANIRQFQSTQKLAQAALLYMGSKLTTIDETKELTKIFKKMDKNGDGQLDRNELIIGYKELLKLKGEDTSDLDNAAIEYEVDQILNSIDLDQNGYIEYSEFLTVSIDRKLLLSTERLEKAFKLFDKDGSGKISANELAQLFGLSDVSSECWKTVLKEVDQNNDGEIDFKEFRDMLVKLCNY
Chain of L-lactate dehydrogenase (Plasmodium falciparum (isolate CDC / Honduras)) (Q27743 whole entry, looked up): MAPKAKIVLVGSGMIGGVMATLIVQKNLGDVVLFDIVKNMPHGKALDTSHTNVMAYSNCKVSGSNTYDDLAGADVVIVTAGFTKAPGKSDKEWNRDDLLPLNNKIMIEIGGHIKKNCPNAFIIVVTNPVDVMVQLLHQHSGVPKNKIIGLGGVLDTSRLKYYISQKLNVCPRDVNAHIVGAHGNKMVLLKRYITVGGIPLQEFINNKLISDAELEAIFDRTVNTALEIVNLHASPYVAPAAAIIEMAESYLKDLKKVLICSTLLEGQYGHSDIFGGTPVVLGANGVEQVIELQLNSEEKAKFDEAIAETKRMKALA
Chain of Plasmodium falciparum protein kinase 6 (PK6, PF3D7_1337100) (Q8IDW1 1-305): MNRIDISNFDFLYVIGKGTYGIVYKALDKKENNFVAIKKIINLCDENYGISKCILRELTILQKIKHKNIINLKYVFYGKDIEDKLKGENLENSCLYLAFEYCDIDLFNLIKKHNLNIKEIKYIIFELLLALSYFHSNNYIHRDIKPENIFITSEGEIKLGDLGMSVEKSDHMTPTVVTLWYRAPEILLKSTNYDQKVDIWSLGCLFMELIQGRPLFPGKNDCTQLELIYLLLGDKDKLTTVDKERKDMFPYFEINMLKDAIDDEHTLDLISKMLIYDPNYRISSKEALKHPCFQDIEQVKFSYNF
Chain of Calcium-dependent protein kinase 1 (Plasmodium falciparum (isolate 3D7)) (P62344 whole entry, looked up): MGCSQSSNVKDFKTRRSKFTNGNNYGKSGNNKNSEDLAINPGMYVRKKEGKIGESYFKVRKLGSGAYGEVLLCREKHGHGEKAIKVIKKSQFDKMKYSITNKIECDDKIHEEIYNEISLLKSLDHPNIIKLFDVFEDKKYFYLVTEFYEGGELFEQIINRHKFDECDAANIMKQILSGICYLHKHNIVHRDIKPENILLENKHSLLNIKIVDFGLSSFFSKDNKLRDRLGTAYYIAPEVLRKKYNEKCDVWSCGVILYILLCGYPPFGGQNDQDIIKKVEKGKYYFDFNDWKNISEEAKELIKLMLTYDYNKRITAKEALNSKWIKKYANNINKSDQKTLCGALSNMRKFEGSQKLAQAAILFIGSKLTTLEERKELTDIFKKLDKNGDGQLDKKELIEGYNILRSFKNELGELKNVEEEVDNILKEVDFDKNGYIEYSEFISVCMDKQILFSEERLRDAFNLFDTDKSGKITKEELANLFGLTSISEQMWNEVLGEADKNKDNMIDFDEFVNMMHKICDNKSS
Chain of Protein kinase 7 (PK7), Plasmodium falciparum 3D7 (PF3D7_0213400) (Q7YTF7 1-343): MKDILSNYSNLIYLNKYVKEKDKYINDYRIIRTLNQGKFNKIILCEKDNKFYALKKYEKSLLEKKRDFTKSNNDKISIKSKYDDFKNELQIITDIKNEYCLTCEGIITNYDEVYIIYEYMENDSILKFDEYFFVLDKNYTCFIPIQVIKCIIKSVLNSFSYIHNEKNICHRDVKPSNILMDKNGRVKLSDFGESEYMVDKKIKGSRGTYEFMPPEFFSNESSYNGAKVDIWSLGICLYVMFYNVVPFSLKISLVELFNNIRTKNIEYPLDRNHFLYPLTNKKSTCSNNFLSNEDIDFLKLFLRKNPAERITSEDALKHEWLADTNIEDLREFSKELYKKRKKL

For `CCOc1ccc(CCC(=O)O)cc1OCC`, the growth inhibition in assay [1] was -3%; in assay [4] it was 94% (active). Besides, the figures for the inhibition in assay [2] and in assay [3] were 60% (active) and 6%, respectively. Also, the result in assay [5], in assay [6], in assay [7] and in assay [8] was inactive.
Take `COc1cc(C(=O)NCCCN2CCN(c3cccc(Cl)c3)CC2)ccc1-c1cc2cc(Cl)c(Cl)cc2[nH]1`: the values for the growth inhibition in assay [1] and in assay [4] were 86% (active) and 100% (active), respectively. Further, the values for the inhibition in assay [2] and in assay [3] were 35% and 0%, respectively. Besides, the result in assay [5], in assay [6], in assay [7] and in assay [8] was inactive.
For the compound `Cc1ccc(N2C(=O)C3C(C2=O)[C@]2(c4ccccc4)C(=O)[C@@]3(c3ccccc3)C(c3ccccc3)=C2c2ccccc2)c(C)c1` (some centres undefined), the growth inhibition in assay [1] and in assay [4] was 96% (active) each time. The inhibition was 3% in assay [2] and 6% in assay [3]. Moreover, the outcome in assay [5], in assay [6], in assay [7] and in assay [8] was inactive.
Consider `CN(C)CC(=O)N(Cc1ccc(Cl)c(Cl)c1)Cc1csc(-c2ccc(CNCc3ccccc3)cc2)n1`, for which the growth inhibition is 32% in assay [1] and 96% (active) in assay [4]. Also, the inhibition in assay [2] is 30%; in assay [3] it was 4%. Moreover, the result in assay [5], in assay [6], in assay [7] and in assay [8] was inactive.
Take `O=C(Nc1ccc(Oc2ccccc2)cc1)N[C@H]1CCN(Cc2ccc(OCCCN3CCCCC3)cc2)C1`: the results for the growth inhibition in assay [1] and in assay [4] were 6% and 103% (active), respectively. Moreover, the values for the inhibition in assay [2] and in assay [3] were 13% and -6%, respectively. Besides, the outcome in assay [5], in assay [6], in assay [7] and in assay [8] was inactive.
As to `COc1cccc2c(NN=Cc3ccccc3[N+](=O)[O-])ccnc12`, the results for the growth inhibition in assay [1] and in assay [4] were 43% and 99% (active), respectively. The inhibition in assay [2] was 8%; in assay [3], -3%. Moreover, the result in assay [5], in assay [6], in assay [7] and in assay [8] was inactive.
Regarding `Cc1cc(=O)[nH]c(-n2nc(C)cc2NC(=O)CC(c2ccccc2)c2ccccc2)n1`, the growth inhibition in assay [1] was 62% (active); in assay [4] it was 90% (active). In addition, the inhibition in assay [2] is 42%; in assay [3] it was 2%. Moreover, the outcome in assay [5], in assay [6], in assay [7] and in assay [8] was inactive.
`O=C(NC1CCCCCC1)C1CCCN(C(=O)c2ccc(O)c(-c3ccc(Cl)c(Cl)c3)c2)C1` (centres undefined): the figures for the growth inhibition in assay [1] and in assay [4] were 21% and 98% (active), respectively. In addition, the figures for the inhibition in assay [2] and in assay [3] were 5% and -2%, respectively. The result in assay [5], in assay [6], in assay [7] and in assay [8] was inactive.
`COc1ccc(CNC2CCN(C)CC2)cc1-c1ccc(S(=O)(=O)NCCc2ccccn2)c(F)c1`: the growth inhibition in assay [1] was 55% (active); in assay [4], 101% (active). The inhibition was 3% in assay [2] and 1% in assay [3]. Besides, the outcome in assay [5], in assay [6], in assay [7] and in assay [8] was inactive.
With `Nc1ccn([C@@H]2O[C@H](COC(c3ccccc3)(c3ccccc3)c3ccccc3)[C@@H](O)[C@@H]2O)c(=O)n1`, the growth inhibition in assay [1] is 2%; in assay [4], 93% (active). Further, the values for the inhibition in assay [2] and in assay [3] were 26% and 1%, respectively. Besides, the result in assay [5], in assay [6], in assay [7] and in assay [8] was inactive.
In the case of `NC1=NC(c2ccccc2)N(OCc2ccccc2)C(N)=N1` (centres undefined), the growth inhibition in assay [1] was 21%; in assay [4], 96% (active). Besides, the inhibition in assay [2] was 5%; in assay [3] it was -6%. Moreover, the outcome in assay [5], in assay [6], in assay [7] and in assay [8] was inactive.
Regarding `O=c1c2sc(-c3ccc(Cl)cc3)cc2ncn1Cc1ccc(OCCN2CCCC2)c2ccccc12`, the figures for the growth inhibition in assay [1] and in assay [4] were 81% (active) and 100% (active), respectively. Moreover, the inhibition was 38% in assay [2] and 1% in assay [3]. The result in assay [5], in assay [6], in assay [7] and in assay [8] was inactive.
As for `Cc1cccc2[nH]c(-c3ccc(-c4cccc(CNCC5CCCO5)c4)s3)nc12` (centres undefined), the growth inhibition in assay [1] is 11%; in assay [4], 93% (active). In addition, the inhibition in assay [2] is 26%; in assay [3] it was -8%. Besides, the result in assay [5], in assay [6], in assay [7] and in assay [8] was inactive.
Regarding `COc1ccccc1CCNc1nc(C)cc(N[C@@H](CC(C)C)C(=O)NCc2cccc(F)c2)n1`, the figures for the growth inhibition in assay [1] and in assay [4] were 79% (active) and 94% (active), respectively. The inhibition in assay [2] is 20%; in assay [3], -3%. Also, the outcome in assay [5], in assay [6], in assay [7] and in assay [8] was inactive.
As to `COc1ccccc1-c1cc(C(=O)N2CCN(S(=O)(=O)c3ccc(C)cc3)CC2)[nH]n1`, the growth inhibition in assay [1] and in assay [4] was 88% (active) throughout. For the same compound, the inhibition in assay [2] was -12%; in assay [3], -4%. The outcome in assay [5], in assay [6], in assay [7] and in assay [8] was inactive.
As to `CCCOc1ccccc1C(=O)Nc1nonc1-c1ccc(OCC)c(OCC)c1`, the growth inhibition in assay [1] is 89% (active); in assay [4], 99% (active). The inhibition in assay [2] is 46%; in assay [3] it was -4%. Further, the outcome in assay [5], in assay [6], in assay [7] and in assay [8] was inactive.
On to `Nc1cccc(CNCc2cccc(-c3cccc(-c4nc5ccc(F)cc5[nH]4)c3)c2)c1`, for which the growth inhibition in assay [1] was 82% (active); in assay [4], 102% (active). The inhibition was 5% in assay [2] and -4% in assay [3]. For the same compound, the result in assay [5], in assay [6], in assay [7] and in assay [8] was inactive.
`CCN(CC)c1ccc(C(=O)Cn2ccc(=N)cc2)cc1`: the growth inhibition is 64% (active) in assay [1] and 84% (active) in assay [4]. The inhibition in assay [2] is 92% (active); in assay [3], 3%. The result in assay [5], in assay [6], in assay [7] and in assay [8] was inactive.
